In the library only some 2.2% were active in any assay of this set; here they are far more common.
Ba/F3 V617F tox: reduce viability of Ba/F3 cells dependent on JAK2V617F. Ba/F3 EpoR-JAK2V617F viability, ATP luminescence. 220,000 compounds, 1.1% hits. inhibition, % at 5.6 µM;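 active means inhibition above the campaign mean plus 3 SD over all tested compounds, cut at about 24% in these data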;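 further: cytokine-independent growth of Ba/F3 cells driven by EpoR plus mutant JAK2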
aSyn UTR inh: 5' untranslated region of α-synuclein, MLPCN primary screen; alpha-synuclein 5'UTR reporter, inhibitor activity; inhibition, % (tested at 7.5 µM); 300,000 compounds, 0.82% hits; AID 1813; in the data active means inhibition above about 60%; inconclusive means no clear call, values can overlap the other calls;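 further: H4 neuroglioblastoma cells stably carrying SNCA 5'UTR luciferase fusion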
IEC-6 tox: IEC-6 cytotoxicity, counter-screen for KLF5 inhibitors. luminescence viability. inhibition, % at 5 µM. 290,000 compounds, 0.78% hits
APP transl inh: APP translation inhibition; SH-SY5Y APP 5'UTR-luciferase reporter, luminescence; inhibition, % at 2 µM; 190,000 compounds, 0.82% hits; AID 1285;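 active means inhibition above a set limit, derived from the sample mean plus 3 SD, cut at about 45% in these data; inconclusive means one replicate passes the limit while the other fails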
BaF3 tox: parental Ba/F3 viability inhibition as JAK2V617F counter-screen. CellTiter-Glo ATP luminescence. inhibition, % at 5.6 µM. 220,000 compounds, 1.1% hits. AID 1486;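 active means inhibition above a per-campaign cutoff, the mean inhibition of all tested compounds plus 3 SD, cut at about 27% in these data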
KLF5 inhibitor: suppresses KLF5 promoter-driven expression | 290,000 compounds, 0.23% hits | inhibition, % at 5 µM | AID 1700 | DLD-1 KLF5 promoter-luciferase reporter, luminescence;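 active means inhibition above a per-plate limit of that plate's mean compound inhibition plus 3 SD, cut at about 60% in these data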;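 further: higher means less KLF5 promoter-driven luciferase light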
IEC-6 tox confirm: IEC-6 cytotoxicity, confirmation assay. shares compounds with IEC-6 tox. IEC-6 rat intestinal epithelial viability, luminescence. inhibition, % at 5 µM. 1,900 compounds, 63% hits
Of the large screens only hits and unclear results are named; the others gave an inactive call (follow-up assays come after a bar, where shown). Unless noted, no stated cut-off is given here; in the data, active means inhibition above about 22%; inactive means the rest.

O=C(O)c1cc(N2C(=O)C3C4C=CC(C4)C3C2=O)ccc1N1CCOCC1 (stereo unspecified)	none
O=C(Nc1ccc(N2CCN(C(=O)c3ccccc3)CC2)cc1)c1ccc([N+](=O)[O-])o1	Ba/F3 V617F tox 99, IEC-6 tox 85, APP transl inh 94, BaF3 tox 77 | IEC-6 tox confirm 35
CCOC(=O)c1c(CSC(=N)N)n(C)c2cc(Br)c(OC(C)=O)cc12	IEC-6 tox 24 (no result: APP transl inh) | IEC-6 tox confirm inactive
COc1cc(/C=N/NC(=O)c2csc3c2CCCC3)cc(OC)c1O	none
COC(=O)c1ccc(Cl)c(NS(=O)(=O)c2ccc3c(c2)OCCO3)c1	IEC-6 tox 28 | IEC-6 tox confirm inactive
COCC(C)NC(=O)NC(=O)c1ccc(Cl)cc1 (stereo unspecified)	none
Cc1ccc(C2C(C#N)=C(N)Oc3cc(N)ccc32)cc1 (stereo unspecified)	none (no result: Ba/F3 V617F tox, APP transl inh, BaF3 tox)
CCCCNCc1cc(OCC)c(OCC)cc1Br	none
Cc1cc(C(=O)NC2CCCc3c2cnn3-c2cccc(C)c2C)n(C)n1 (stereo unspecified)	IEC-6 tox 36 (no result: Ba/F3 V617F tox, APP transl inh, BaF3 tox) | IEC-6 tox confirm 29
COc1cc(OC)cc(C(=O)N/N=C/c2ccc(OC)c(COc3ccc(F)cc3)c2)c1	IEC-6 tox 65, APP transl inh 87, BaF3 tox 55 | IEC-6 tox confirm 40
Nc1cccc(-c2nc3ccc(C(=O)c4ccccc4)cc3[nH]2)c1	IEC-6 tox 72 (no result: Ba/F3 V617F tox, APP transl inh, BaF3 tox) | IEC-6 tox confirm 60
O=C(NC1CCCCC1)c1ccc([N+](=O)[O-])o1	IEC-6 tox 68 (no result: Ba/F3 V617F tox, APP transl inh, BaF3 tox) | IEC-6 tox confirm inactive
NC(=O)N=Nc1c2[nH]c3ccccc3nc-2c2ccccc12	IEC-6 tox 26 (no result: APP transl inh) | IEC-6 tox confirm inactive
Cc1cc(C)c2sc(N(CCCN(C)C)C(=O)c3ccc(S(=O)(=O)N4CCc5ccccc5C4)cc3)nc2c1	none (no result: Ba/F3 V617F tox, IEC-6 tox, APP transl inh, BaF3 tox, KLF5 inhibitor)
C1=Nc2c(NCc3ccccc3)ncnc2Oc2ccccc21	IEC-6 tox 26 | IEC-6 tox confirm 24
Cc1c(Cl)cccc1-c1ccc(CNCc2ccccn2)o1	none (no result: Ba/F3 V617F tox, APP transl inh, BaF3 tox)
O=C(C(Cl)Cl)N1c2ccccc2OCC1c1ccccc1 (stereo unspecified)	IEC-6 tox 37 | IEC-6 tox confirm inactive
O=C(O)c1ccc(Nc2cc(Cl)c3nonc3c2[N+](=O)[O-])cc1	none
O=C(O)C1Cc2ccccc2CN1C(=O)c1ccco1 (stereo unspecified)	none (no result: Ba/F3 V617F tox, APP transl inh, BaF3 tox)
Nc1nnc(SCCCOc2ccc(F)cc2)s1	none (no result: Ba/F3 V617F tox, APP transl inh, BaF3 tox)
COc1ccc(O)c(/C=N/Nc2nc3ccccc3[nH]2)c1	none
CCOc1ccc(NS(=O)(=O)c2ccc3[nH]c(=O)[nH]c3c2)cc1	none (no result: Ba/F3 V617F tox, APP transl inh, BaF3 tox)
CCn1c(=O)cc(SCC(=O)NCCCN2CCN(c3ccccc3F)CC2)c2ccccc21	IEC-6 tox 22 | IEC-6 tox confirm 27
Oc1ccc(N=C/C=C/c2ccc(Br)cc2)cc1-c1nc2ccccc2s1	none
O=C(OCCN1CCCCC1)c1ccccc1Cl	none
Cc1ccc(NC(=O)Cc2noc3ccccc23)nc1	IEC-6 tox 23 | IEC-6 tox confirm inactive
O=C(Nc1nc2ccccc2[nH]1)c1ccccc1	none
C/C(=N\N1CCN(C2c3ccccc3-c3ccccc32)CC1)c1cccnc1	none
O=[N+]([O-])c1c(Nc2cccc(O)c2)cc(Cl)c2nonc12	IEC-6 tox 100 (no result: Ba/F3 V617F tox, APP transl inh, BaF3 tox) | IEC-6 tox confirm 29
COc1ccc(C2=NN(C(=O)c3cccs3)C(O)(C(F)(F)F)C2)cc1 (stereo unspecified)	IEC-6 tox 54 | IEC-6 tox confirm 41
COc1ccccc1N1CCN(c2ccc(-c3ccccc3)nn2)CC1	Ba/F3 V617F tox 72, aSyn UTR inh 79, IEC-6 tox 62, APP transl inh 90, BaF3 tox 74 | IEC-6 tox confirm 59
Cc1ccc2[nH]c(=O)c(CN(Cc3cccs3)Cc3nnnn3Cc3ccccc3)cc2c1	none
O=C1c2ccccc2C2(c3cc(C(F)(F)F)cc(C(F)(F)F)c3)NCCN12 (stereo unspecified)	none (no result: Ba/F3 V617F tox, APP transl inh, BaF3 tox)
Cc1ccc(/C=N/NC(=O)c2c(C)nc3ccc(Br)cn23)cc1	aSyn UTR inh 80, IEC-6 tox 69, KLF5 inhibitor 63 (no result: Ba/F3 V617F tox, APP transl inh, BaF3 tox) | IEC-6 tox confirm 45

Screening data deposited in PubChem by several laboratories.
